In the first assay the target is P2RX3. Briefly: pooled miR-30 sensor sort-seq; sequence = guide strand. The note with it: shRNA.
Sequence TATACCAGCACGTCGAAGCGGA came in with a sensor-assay potency score (higher = more potent) of -0.313.

Turning to TTCCACTGTGTCCACCTCCGTG, the sensor-assay potency score (higher = more potent) is -1.06.

As for TTGTCCAAGTCGCACACCCAGC, the sensor-assay potency score (higher = more potent) is -1.44.

As to TTGAACTTGCCAGCATTCCCGT, the sensor-assay potency score (higher = more potent) was -1.02.

The sequence TTTCTCAGAAACGCTGTCGAGC displayed a sensor-assay potency score (higher = more potent) of -0.254.

Turning to TACCTGGTAAGCCTTCTCGTGC, the sensor-assay potency score (higher = more potent) is -1.6.

The target in a further assay is P2RY12. The assay is described as above. The note with it: shRNA.
TTAACTTAGTTGCTTCTTCGTC showed a sensor-assay potency score (higher = more potent) of -0.236.

The sequence TTGACGTTCACCTTTTTCCTGG registered a sensor-assay potency score (higher = more potent) of 0.386.

For the sequence TTCACATTCTTGTCTCTCGGCT, the sensor-assay potency score (higher = more potent) was -0.666.

In turn, TAATATTTTTACTTAGCGCTTT displayed a sensor-assay potency score (higher = more potent) of 0.117.

The sequence ATTTGGGTCACCACCATCCTGT displayed a sensor-assay potency score (higher = more potent) of -0.843.

On to TTATTAACTTAGTTGCTTCTTC, for which the sensor-assay potency score (higher = more potent) amounted to 0.717.

TTCTTGTCTCTCGGCTGCCTGT returned a sensor-assay potency score (higher = more potent) of -1.33.

As for TAATTTACTATTTCATGCCAGA, the sensor-assay potency score (higher = more potent) was -0.703.

The sequence TTATTATTAACTTAGTTGCTTC yielded a sensor-assay potency score (higher = more potent) of -0.642.

In turn, TTAACCACAGAGTGCTCTCTTT registered a sensor-assay potency score (higher = more potent) of -0.668.

Regarding TTTCATGCCAGACTAGACCGAA, the sensor-assay potency score (higher = more potent) is -0.342.

Sequence TAAAGTTTGATTTACTCCGGAT registered a sensor-assay potency score (higher = more potent) of -0.511.

The target in another assay is P2RY4. The assay is described as above. The note with it: shRNA.
TGAACTTGAAATCCTCATCAAA came in with a sensor-assay potency score (higher = more potent) of -1.05.

For AGTAGAGCAGCTACTGTCCTGG, the sensor-assay potency score (higher = more potent) was -1.37.

TAGCAAACAAGAGTGACCAGGC returned a sensor-assay potency score (higher = more potent) of 0.861.

The sequence ATAGCAAACAAGAGTGACCAGG yielded a sensor-assay potency score (higher = more potent) of -0.888.

For the sequence TAGAGCAGCTACTGTCCTGGGG, the sensor-assay potency score (higher = more potent) stood at 0.0671.

Sequence TAGCGGTGCACGCTGATGCAGG showed a sensor-assay potency score (higher = more potent) of -1.24.

As for TAGAGCACAGGATCCAGGCAGC, the sensor-assay potency score (higher = more potent) was -0.928.

Regarding TTCCAATAGAAAAGAAAGCGGA, the sensor-assay potency score (higher = more potent) was -0.289.

On to TTGAAATCCTCATCAAACCAAC, for which the sensor-assay potency score (higher = more potent) is -1.03.

As to AAGACGACTGTGCAGAGCCTGG, the sensor-assay potency score (higher = more potent) is -1.35.

As for TTGACAATGTTCAGTACTCGGC, the sensor-assay potency score (higher = more potent) is -0.264.

Sequence TAGGAGTAGAGCAGCTACTGTC returned a sensor-assay potency score (higher = more potent) of -0.823.

A further assay concerns the target P2RY6. Described as above. Conditions: shRNA.
On to ATAGTTGTAGATGAGCAGGGGC, for which the sensor-assay potency score (higher = more potent) was 0.421.

The sequence TTGGCATAGAAGAGGAAGCGGA displayed a sensor-assay potency score (higher = more potent) of -1.

TTGGGCATAGTTGTAGATGAGC displayed a sensor-assay potency score (higher = more potent) of -1.06.

In turn, TTCTCGCGGTAGACACAGGTGG displayed a sensor-assay potency score (higher = more potent) of -0.894.

TTCTGTAGGAGCTCATGTGGTC came in with a sensor-assay potency score (higher = more potent) of -0.257.

TTTAGGGTGTACACGGCCGTGC displayed a sensor-assay potency score (higher = more potent) of -0.557.

Turning to TTGGTGAGCTTCTGGGTCCTGT, the sensor-assay potency score (higher = more potent) was -0.191.

For the sequence TAGCGCTGGAAGCTGATGCAGG, the sensor-assay potency score (higher = more potent) is -0.775.

In turn, TTTCTGTAGGAGCTCATGTGGT returned a sensor-assay potency score (higher = more potent) of -1.02.

For the sequence TTTTGTGAGCACCTTAATGTGG, the sensor-assay potency score (higher = more potent) is -0.636.

Values taken from the OligoGym collection.
Note: reference of the scale not given here.
